Among the data in PubChem BioAssay (NCATS) are Potency, activity change, negative = inhibition and activity, negative = inhibition values, retold here.

Assay [1] deals with Lysosomal acid glucosylceramidase (Homo sapiens) (UniProt P04062). The experiment in a line: Glucocerebrosidase-p2 (AID 348; in the data active = potency below about 10 µM; note: potency is the fitted concentration of half-maximal effect). Particulars: purified GBA, blue fluorogenic substrate, 40 min. In outline: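 Normal human glucocerebrosidase (0.2 nM) with blue fluorogenic substrate (80 uM final) in citrate/phosphate pH 5.9 with 10mM sodium taurocholate, 0.01% tween-20; 40 min RT, NaOH/glycine stop; fluorescence Ex 365/Em 440; AC50 from a titration from 0.6 nM upwards.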

Assay [2] in a line: AP1 Signaling Pathway (AID 357).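 Note: ME-180 reporter cells stimulated with EGF at its EC50 level; % is set by controls: 0 for no effect and ±100 for the full control effect.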 The note with it: ME-180 AP-1-bla reporter, EGF-induced, beta-lactamase ratio, 5 h; at 7.69 µM (top of the series) unless noted. The method in brief:
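Titration-series screen for positive or negative modulators of EC50 EGF-induced signaling in ME-180 cells carrying an AP-1-driven beta-lactamase reporter. After 5 hours at 37 degrees Celsius, CCF4 460nm/530nm emission ratio gave %Activity; AC50 values derived.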

Assay [3] concerns the target Cytochrome P450 1A2 (Homo sapiens) (UniProt P05177). The experiment in a line: p450-cyp1a2 (AID 410; calls by dose curve; note: potency is the fitted concentration of half-maximal effect;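 for activity change, negative = inhibition: -100% = full effect of reference inhibitor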). The note with it: recombinant CYP1A2, luciferin-ME demethylation, luminescence; series mostly up to 11.4 µM. The method in brief:
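20nM CYP1A2, 100uM Luciferin-ME (=Km), 100mM KPO4; cpd 10 min RT; +NADPH regen, 60 min RT; stop/detect 20 min; luminescence. Normalized to furafylline 57 uM = full inhibition.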

Assay [4] is described as follows: NFAT Signaling Pathway (AID 444).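 Note: carbachol stimulus at about its EC50 of 1 µM final; % is set by controls: 0 for no effect and ±100 for the full control effect.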 Particulars: Jurkat NFAT-bla M1, carbachol, beta-lactamase ratio, 5 h; at 7.69 µM (top of the series) unless noted. In outline: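 Jurkat cells carrying an NFAT-driven β-lactamase reporter and co-transfected muscarinic M1 receptor were treated with compound plus carbachol (1 uM final, an EC50 level) for 5 h at 37 °C. CCF4 loading followed for 1 h at RT; 460/530 nm ratio gave %activity.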

Assay [5] in a line: Stat Signaling Pathway (AID 446).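 Note: ME-180 cervical cancer cells given 40 pM IL-6 alongside compound; SIE-controlled beta-lactamase reporter measured as 460/530 nm FRET emission ratio; % is set by controls: 0 for no effect and ±100 for the full control effect.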 Particulars: ME-180 (cervical carcinoma) SIE beta-lactamase reporter, IL-6 stimulated, 5 h; at 7.69 µM (top of the series) unless noted. In outline: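 Compound effects on IL-6-induced STAT reporter activity were measured in ME-180 cells. After overnight culture, cells were co-treated with 40 pM IL-6 for 5 hrs before beta-lactamase substrate loading at room temperature.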

Assay [6] deals with Glucocorticoid receptor (Homo sapiens) (UniProt P04150). The experiment in a line: GR-GFP Redistribution (AID 450;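 active = compounds whose dose series gives a full or clear partial fitted curve of increased nuclear translocation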; note: potency is the fitted concentration of half-maximal effect). The note with it: U2OS GR-GFP nuclear translocation, laser cytometry, 2 h.
Assay [7] shares this target. The experiment in a line: GR-EFC Redistribution (AID 451; calls by dose curve; note: potency is the fitted concentration of half-maximal effect). Particulars: CHO-K1 GR-EFC translocation, beta-gal luminescence, 2 h. The method in brief:
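CHO-K1 cells stably expressing nuclear-localized β-gal enzyme acceptor and GR fused C-terminally to the enzyme donor fragment; ligand-driven nuclear translocation restores β-gal by complementation. Compounds titrated up to 46 uM final, 2 h at 37 °C; luminescence read.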

Assay [8] has as its target Mitogen-activated protein kinase 10 (Mus musculus) (UniProt Q61831). The experiment in a line: JNK3 AlphaScreen Assay (AID 530).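 Note: kinase came from lysate of stimulated human HepG2 cells; % is set by controls: 0 for no effect and ±100 for the full control effect.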 The note with it: JNK3 lysate, c-Jun phosphorylation; series mostly up to 11.4 µM. The method in brief: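 Biotinylated GST-cJun(1-79) served as substrate for JNK3 in HepG2 lysates stimulated with IL-1beta and TNF-alpha. ATP was 10 uM final, pH 7.6. Ser73 phosphorylation was quantified by AlphaScreen (680 nm excitation).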

Assay [9] addresses 3',5'-cyclic-AMP phosphodiesterase 4B (Homo sapiens) (UniProt Q07343). The experiment in a line: qHTS Assay for Inhibitors of PDE-IV (AID 607; active = well fitted activation curve with a large enough effect in the main read-out, with a control signal flat, not every such curve was filed as active; note: % of control where 0% means no effect). The note with it: HEK293 ACTOne CNG channel cells, membrane potential fluorescence; series mostly up to 22.9 µM. In outline:
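ACTOne HEK293 cells carry a modified cAMP-gated CNG channel and express endogenous PDE4; plated 1000 cells/well, compounds up to 22.9 uM final. Membrane-potential dye fluorescence (ex 535/em 590) was read; parental cells received 10 uM forskolin + 100 uM RO 20-1724.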

Unmarked numbers belong to inactive results. Inconclusive results are not listed. The source made the active and inactive calls. Unless noted, calls come from the whole dose curve; as a rule, active = well fitted curve in either direction with a large enough effect (not every such curve was filed as active); inconclusive = small, poorly fitted or top-dose-only effect, or another doubt; inactive = flat fitted curve, though single readings scatter.

Cytochrome P450 1A2 (Homo sapiens), sequence (P05177 whole entry, looked up): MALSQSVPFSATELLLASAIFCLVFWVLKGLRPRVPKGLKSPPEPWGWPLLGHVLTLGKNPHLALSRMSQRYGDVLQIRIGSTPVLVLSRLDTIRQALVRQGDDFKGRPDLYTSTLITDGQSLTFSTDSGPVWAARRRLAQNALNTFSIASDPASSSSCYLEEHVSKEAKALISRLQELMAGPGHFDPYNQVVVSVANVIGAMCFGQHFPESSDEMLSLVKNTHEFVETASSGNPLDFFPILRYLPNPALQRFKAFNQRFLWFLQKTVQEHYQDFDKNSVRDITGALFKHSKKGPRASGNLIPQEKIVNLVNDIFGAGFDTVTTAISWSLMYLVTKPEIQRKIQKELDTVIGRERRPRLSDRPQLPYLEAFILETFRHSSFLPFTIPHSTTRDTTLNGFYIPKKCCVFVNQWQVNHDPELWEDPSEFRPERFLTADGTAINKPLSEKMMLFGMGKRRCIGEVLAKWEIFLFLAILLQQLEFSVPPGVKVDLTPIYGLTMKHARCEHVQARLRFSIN
Glucocorticoid receptor (Homo sapiens), sequence (P04150 whole entry, looked up): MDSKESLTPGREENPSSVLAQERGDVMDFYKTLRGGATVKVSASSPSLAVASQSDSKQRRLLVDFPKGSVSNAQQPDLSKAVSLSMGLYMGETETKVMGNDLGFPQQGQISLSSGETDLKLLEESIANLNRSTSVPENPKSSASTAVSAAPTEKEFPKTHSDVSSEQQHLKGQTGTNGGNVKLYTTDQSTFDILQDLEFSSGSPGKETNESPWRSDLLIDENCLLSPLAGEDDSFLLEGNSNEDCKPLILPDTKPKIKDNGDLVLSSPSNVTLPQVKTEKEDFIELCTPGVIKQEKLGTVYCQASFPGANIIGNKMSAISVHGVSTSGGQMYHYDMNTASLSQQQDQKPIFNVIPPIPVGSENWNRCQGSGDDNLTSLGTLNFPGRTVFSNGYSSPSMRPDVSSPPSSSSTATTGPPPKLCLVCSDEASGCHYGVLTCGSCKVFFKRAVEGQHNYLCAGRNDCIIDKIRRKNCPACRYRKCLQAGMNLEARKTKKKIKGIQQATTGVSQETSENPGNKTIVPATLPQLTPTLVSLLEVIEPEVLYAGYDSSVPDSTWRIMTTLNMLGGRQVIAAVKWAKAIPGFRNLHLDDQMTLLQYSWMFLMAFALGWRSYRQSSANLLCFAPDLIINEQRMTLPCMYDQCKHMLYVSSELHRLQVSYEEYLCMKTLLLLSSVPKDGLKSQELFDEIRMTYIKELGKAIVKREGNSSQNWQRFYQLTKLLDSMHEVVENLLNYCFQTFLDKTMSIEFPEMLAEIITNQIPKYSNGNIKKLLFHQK
Lysosomal acid glucosylceramidase (Homo sapiens), sequence (P04062 whole entry, looked up): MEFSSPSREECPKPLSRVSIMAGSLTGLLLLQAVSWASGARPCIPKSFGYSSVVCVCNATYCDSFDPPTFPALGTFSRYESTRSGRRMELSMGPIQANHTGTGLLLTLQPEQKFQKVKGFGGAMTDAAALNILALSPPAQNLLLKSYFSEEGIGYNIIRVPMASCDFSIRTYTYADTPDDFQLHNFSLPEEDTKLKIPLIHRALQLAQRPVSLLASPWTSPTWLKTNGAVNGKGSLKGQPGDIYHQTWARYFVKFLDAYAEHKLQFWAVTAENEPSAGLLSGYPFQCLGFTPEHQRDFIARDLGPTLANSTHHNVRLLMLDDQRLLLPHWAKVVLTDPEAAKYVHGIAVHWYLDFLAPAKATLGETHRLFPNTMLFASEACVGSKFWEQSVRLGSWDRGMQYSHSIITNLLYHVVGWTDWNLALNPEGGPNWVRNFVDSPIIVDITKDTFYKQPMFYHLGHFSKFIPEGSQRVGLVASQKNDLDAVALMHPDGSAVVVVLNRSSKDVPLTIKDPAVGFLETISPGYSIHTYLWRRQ
3',5'-cyclic-AMP phosphodiesterase 4B (Homo sapiens), sequence (Q07343 whole entry, looked up): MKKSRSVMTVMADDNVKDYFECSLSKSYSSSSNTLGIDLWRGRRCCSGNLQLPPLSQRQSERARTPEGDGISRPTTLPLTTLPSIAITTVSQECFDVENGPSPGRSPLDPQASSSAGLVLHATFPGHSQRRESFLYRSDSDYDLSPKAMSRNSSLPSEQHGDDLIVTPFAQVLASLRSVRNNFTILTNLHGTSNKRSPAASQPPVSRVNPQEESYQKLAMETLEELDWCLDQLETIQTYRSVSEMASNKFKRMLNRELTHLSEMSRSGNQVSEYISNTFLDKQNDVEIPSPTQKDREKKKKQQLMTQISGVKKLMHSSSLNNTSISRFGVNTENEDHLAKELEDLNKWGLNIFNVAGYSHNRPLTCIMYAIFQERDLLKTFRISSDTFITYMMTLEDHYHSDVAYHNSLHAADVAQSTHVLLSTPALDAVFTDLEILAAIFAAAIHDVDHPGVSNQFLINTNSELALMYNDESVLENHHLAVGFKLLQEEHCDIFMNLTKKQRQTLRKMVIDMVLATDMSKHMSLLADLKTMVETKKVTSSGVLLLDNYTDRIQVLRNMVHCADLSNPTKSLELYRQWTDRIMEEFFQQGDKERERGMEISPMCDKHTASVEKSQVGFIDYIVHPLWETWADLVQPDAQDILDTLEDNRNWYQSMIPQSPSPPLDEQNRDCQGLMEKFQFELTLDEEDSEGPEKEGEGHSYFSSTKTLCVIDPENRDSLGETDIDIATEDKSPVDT

In the case of `CN(C)CCCn1cnc2cc(Cl)c(Cl)cc21`, the Potency in [1] is > 11.4 µM; in assay [6] it was > 46 µM; in assay [7], > 9.22 µM. Moreover, the values for the activity change, negative = inhibition in assay [2], in assay [3] and in assay [4] were 1.9%, -20% [at 2.29 µM] and -23.5%, respectively. In assay [5], the activity, negative = inhibition is 11.7%. In addition, the Potency entry in assay [8] and in assay [9] was “inactive” throughout.

For the compound `O=C(O)[C@@H]1[C@@H]2C[C@@H]3[C@@H](OC(=O)[C@@H]31)[C@H]2Br`, the Potency is > 11.4 µM in assay [1], > 46 µM in assay [6] and > 9.22 µM in [7]. Further, the activity change, negative = inhibition in assay [2] is 4.57%; in [4], -26.7%. Also, the Potency result in [3], in assay [8] and in assay [9] was “inactive” throughout. Moreover, in [5], the activity, negative = inhibition is 5.86%.

For `NC(N)=N/N=C(\c1ccc(Cl)cc1)C1CC1`, the Potency was > 11.4 µM in assay [1], 0.794 µM (active) in assay [3], > 46 µM in assay [6] and > 9.22 µM in assay [7]. The activity change, negative = inhibition in assay [2] was 8.61%; in [4], -17.9%. Moreover, the activity, negative = inhibition in [5] is -1.61%. Further, the Potency result in assay [8] and in [9] was “inactive” in each case.

Take `NCc1ccc(C(=O)O)cc1`: the Potency was > 11.4 µM in assay [1], > 46 µM in assay [6] and > 9.22 µM in [7]. Further, the results for the activity change, negative = inhibition in assay [2], in assay [3] and in [4] were 3.17%, -4.8% [at 2.29 µM] and 6.92%, respectively. For the same compound, in assay [5], the activity, negative = inhibition was -2.22%. For the same compound, the Potency result in assay [8] and in assay [9] was “inactive” in each case.

As for `O=C(O)CCCSc1nc2ccccc2s1`, the Potency in assay [1] was > 11.4 µM; in [6], > 46 µM; in assay [7] it was > 9.22 µM. Further, the activity change, negative = inhibition in [2] was 1.43%; in assay [4] it was -19.5%. The Potency entry in assay [3], in [8] and in assay [9] was “inactive” throughout. The activity, negative = inhibition in assay [5] was 4.62%.

With `O=[N+]([O-])c1ccc2c(c1)Cc1cc(N=Cc3ccc4c(c3)OCO4)ccc1-2`, the Potency in assay [1] was > 11.4 µM; in [3] it was 0.794 µM (active); in [6], > 46 µM; in assay [7] it was > 9.22 µM. For the same compound, the activity change, negative = inhibition in assay [2] is -3.82%; in [4] it was -8.54%. Moreover, in assay [5], the activity, negative = inhibition was -4.51%. For the same compound, the Potency entry in assay [8] and in assay [9] was “inactive” in each case.

`N#C/C(=C\N1CCNC1=S)C(=O)c1ccc2ccccc2c1`: the Potency is > 11.4 µM in assay [1], 1.58 µM (active) in [3], > 46 µM in [6] and > 9.22 µM in assay [7]. The activity change, negative = inhibition is -19.2% in assay [2] and 5.58% in [4]. In addition, the activity, negative = inhibition in assay [5] is -8.82%. The Potency entry in [8] and in assay [9] was “inactive” in each case.

As for `Nc1nc(N)c2nn(-c3ccc(C(=O)O)cc3)nc2n1`, the Potency is > 11.4 µM in assay [1], > 46 µM in [6] and > 9.22 µM in assay [7]. Besides, the results for the activity change, negative = inhibition in [2], in assay [3] and in assay [4] were -3.5%, -13.4% [at 2.29 µM] and 6.6%, respectively. In addition, the activity, negative = inhibition in assay [5] is -0.747%. The Potency entry in [8] and in assay [9] was “inactive” in each case.

In the case of `Cc1ccc(-[n+]2cc(=O)o[nH]2)cc1`, the Potency is > 11.4 µM in assay [1], 3.98 µM (active) in [3], > 46 µM in assay [6] and > 9.22 µM in assay [7]. Besides, the activity change, negative = inhibition in [2] was 4.74%; in assay [4], -24.7%. The activity, negative = inhibition in assay [5] is 12.6%. The Potency entry in [8] and in assay [9] was “inactive” in each case.

As to `O=[N+]([O-])c1ccccc1N=Nc1c(O)[nH]c2ccc(S(=O)(=O)O)cc12`, the Potency was > 11.4 µM in [1], 1 µM (active) in assay [3], > 46 µM in assay [6] and > 9.22 µM in assay [7]. Further, the values for the activity change, negative = inhibition in assay [2] and in assay [4] were -1.77% and 11%, respectively. Besides, in assay [5], the activity, negative = inhibition is -1.49%. In addition, the Potency entry in [8] and in assay [9] was “inactive” throughout.

On to `CC(=O)[C@@H](C)CCO[C@@]1(C)OCC[C@@H]1C`, for which the values for the Potency in assay [1], in assay [6] and in assay [7] were > 11.4 µM, > 46 µM and > 9.22 µM, respectively. Moreover, the activity change, negative = inhibition was 12.4% in assay [2] and 6.23% in assay [4]. Also, the Potency result in [3], in assay [8] and in assay [9] was “inactive” throughout. In addition, in [5], the activity, negative = inhibition was 14.8%.

Turning to `N[C@H](C(=O)O)[C@H](N)C(=O)O`, the Potency in assay [1] is > 11.4 µM; in assay [6], > 46 µM; in [7], > 9.22 µM. In addition, the activity change, negative = inhibition is 9.49% in assay [2] and -1.65% in [4]. For the same compound, the Potency entry in assay [3], in assay [8] and in [9] was “inactive” in each case. Further, the activity, negative = inhibition in assay [5] is 4.68%.

As for `O=C(O)c1cccc(OCCO)c1`, the Potency in assay [1] was > 11.4 µM; in [6] it was > 46 µM; in [7], > 9.22 µM. In addition, the activity change, negative = inhibition in assay [2] is 7.9%; in [4] it was -28.1%. The Potency result in [3], in [8] and in assay [9] was “inactive” throughout. For the same compound, the activity, negative = inhibition in [5] is 13.6%.

Take `O=C(O)C[C@H]1OCC=C2C[N@@+]3([O-])CC[C@]45c6ccccc6N[C@@H]4[C@@H]1[C@H]2C[C@H]53`: the Potency is > 11.4 µM in [1], > 46 µM in [6] and > 9.22 µM in assay [7]. Further, the activity change, negative = inhibition in assay [2] was 9.8%; in assay [3] it was -14.3% [at 2.29 µM]; in [4], 1.94%. In assay [5], the activity, negative = inhibition was 3.39%. In addition, the Potency entry in [8] and in assay [9] was “inactive” each time.

Regarding `NC(N)=NC(N)=Nc1c(F)c(F)c(F)c(F)c1F`, the Potency in assay [1] was > 11.4 µM; in assay [6], > 46 µM; in assay [7] it was > 9.22 µM. Further, the activity change, negative = inhibition in assay [2] is 8.28%; in assay [3], 10.9% [at 2.29 µM]; in [4], -23.3%. Also, the activity, negative = inhibition in [5] was 3%. Moreover, the Potency entry in [8] and in assay [9] was “inactive” throughout.

`CCC[C@H](Sc1nc(N)nc2nc[nH]c12)C(=O)O`: the Potency in assay [1] was > 11.4 µM; in assay [6] it was > 46 µM; in assay [7], > 9.22 µM. Besides, the activity change, negative = inhibition in assay [2] was -8.03%; in assay [4] it was -19.8%. Further, the Potency entry in [3], in assay [8] and in assay [9] was “inactive” throughout. The activity, negative = inhibition in [5] was 6.16%.
